Source: PubChem BioAssay (Tox21)
Results filed as inconclusive are left out. Entries that show only a call come without a potency. The source made the active and inactive calls. Calls follow the shape of the dose curve; as a rule, active = well fitted activation curve with a large enough effect in the repeat runs; inconclusive = weak or mixed curves; inactive = no such curve, though single readings can be large or run the other way.

What follows are compounds tested against Nuclear receptor subfamily 1 group I member 3 (Homo sapiens) (UniProt Q14994) (assay: qHTS assay to identify small molecule agonists of the constitutive androstane receptor (CAR) signaling pathway (AID 1224839; also: nearly all actives have a fitted effect of over 15% in size)). Settings: HepG2 hCAR CYP2B6-luciferase, agonist mode, 24 h; series mostly up to 92.4 µM.
Sequence of Nuclear receptor subfamily 1 group I member 3 (Homo sapiens) (Q14994 whole entry, looked up): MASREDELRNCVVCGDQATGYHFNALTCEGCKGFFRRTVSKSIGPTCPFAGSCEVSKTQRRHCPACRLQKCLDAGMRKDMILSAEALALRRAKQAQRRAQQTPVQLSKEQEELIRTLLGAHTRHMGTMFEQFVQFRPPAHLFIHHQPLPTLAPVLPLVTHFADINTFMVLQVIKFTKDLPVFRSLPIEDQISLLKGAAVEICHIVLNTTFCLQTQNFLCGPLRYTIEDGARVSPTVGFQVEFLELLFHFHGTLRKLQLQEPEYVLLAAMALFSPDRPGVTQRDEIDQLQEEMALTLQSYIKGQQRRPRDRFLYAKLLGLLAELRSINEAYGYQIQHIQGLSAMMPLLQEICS
Procedure, shortened: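 HepG2 cells stably expressing hCAR and a CYP2B6-2.2kb luciferase reporter were treated with compounds at 15 concentrations plus 0.75 uM PK11195 (final) for 24 h at 37 C; luminescence was read after ONE-Glo addition.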

| Structure (SMILES) | Potency | activation |
| --- | --- | --- |
| O=S(=O)(O)CCN1CCN(CCO)CC1 | inactive | – |
| Cc1cc(C(C)(C)C)c(O)c(C)c1CC1=NCCN1 | inactive | – |
| CC(C)(C)c1n[nH]c(=S)n(N)c1=O | inactive | – |
| CCC(C)NC(N)=O (stereo not given) | inactive | – |
| Oc1cn2c(n1)Nc1ccc(Cl)c(Cl)c1C2 | – | 5.1% [at 19 µM] (inactive) |
| Cc1nc2n(c(=O)c1CCN1CCC(c3noc4cc(F)ccc34)CC1)CCC[C@H]2O | – | -1.43% [at 19 µM] (inactive) |
| NS(=O)(=O)c1ccc(NC(=O)CCC(=O)O)cc1 | inactive | – |
| C=C(C)C(=O)OCC(C)(C)COC(=O)C(=C)C | inactive | – |
| CCCCCCCCSCC | inactive | – |
| C=C(C)C1CCC(C)(O)CC1 (stereo not given) | inactive | – |
| On1nnc2ccccc21 | inactive | – |
| O=C(CCNNC(=O)c1ccncc1)NCc1ccccc1 | inactive | – |
| N[C@@H](COP(=O)(O)O)C(=O)O | – | -2.56% [at 19 µM] (inactive) |
| O=C1CC(c2ccc(Cl)cc2)CC(=O)N1 | inactive | – |
| CCOc1cc(NC(C)=O)ccc1C(=O)OC | inactive | – |
| CCOC(=O)c1ncn2c1CN(C)C(=O)c1cc(F)ccc1-2 | inactive | – |
| CC(C)N(c1ccccc1)C(C)C | inactive | – |
| CC(C)(C)c1nnc(NS(=O)(=O)c2ccc(N)cc2)s1 | inactive | – |
| C=CCCCCCCCCCCCC | inactive | – |
| COCCOCCOCCOCCOCCO | inactive | – |
| CCCCCCCCOS(=O)(=O)O | inactive | – |
| CC(=O)NCc1c(I)c(NC(C)=O)c(I)c(C(=O)O)c1I | inactive | – |
| CC(C)C[C@H](NC(=O)CNC(=O)[C@H](Cc1ccc(O)cc1)NC(=O)[C@H](CO)NC(=O)[C@H](Cc1c[nH]c2ccccc12)NC(=O)[C@H](Cc1cnc[nH]1)NC(=O)[C@@H]1CCC(=O)N1)C(=O)N[C@@H](CCCN=C(N)N)C(=O)N1CCC[C@H]1C(=O)NCC(N)=O (stereo in doubt) | inactive | – |
| COc1cc(C(=S)N2CCOCC2)cc(OC)c1OC | inactive | – |
| Cc1ccc(C=O)cc1C | inactive | – |
